Bioassay records deposited in PubChem BioAssay by several laboratories.
Only some compounds are listed: those with a hit (about 3.9% of all), similar ones and a draw of the others.
CCHFV vOTU inh: CCHFV vOTU protease inhibition | Pep-AMC fluorescence | inhibition, % at 11.5 µM | 370,000 compounds, 0.55% hits; in the data active = inhibition above about 30%
BoNT F protease: BoNT F light chain protease inhibition. Multiplex microsphere protease cleavage assay, flow cytometry. inhibition, % at 10 µM. 360,000 compounds, 0.22% hits; in the data active = inhibition above about 35%, passing the limit was not always enough; inconclusive = no clear call, values can overlap the other calls
Autofluor counter: flagged as autofluorescent in microsphere protease counterscreen. compound autofluorescence counterscreen, microsphere flow cytometry; hits give high values. fluorescence intensity (no concentration beside the values). 360,000 compounds, 3.1% hits. AID 624483; in the data active = fluorescence intensity above about 16000; inconclusive = no clear call, values can overlap the other calls
BoNT-A LC inh2: BoNT A light chain protease inhibition; AID 588499; 360,000 compounds, 0.17% hits; inhibition, % at 10 µM; multiplex microsphere protease substrate cleavage, flow cytometry
3CLpro inhibitor: SARS-CoV 3CLpro protease inhibition; inhibition, % at 6 µM; P0C6X7; 290,000 compounds, 0.14% hits; recombinant SARS-CoV 3CLpro, quenched FRET peptide cleavage; in the data active = inhibition above about 12%
Anthrax LF inh2: blocks Bacillus anthracis lethal factor protease. P15917. multiplex microsphere protease cleavage assay, LF. inhibition, % at 10 µM. 360,000 compounds, 0.12% hits. AID 588501
Numbers stand for hits; – = inactive; ? = inconclusive; · = no result given; ! = not active in a repeat. Cut-off read from the data, not from the text of the source, unless noted: active = inhibition above about 30%; inconclusive = no clear call, values can overlap the other calls; inactive = below that.

SMILES | CCHFV vOTU inh | BoNT F protease | Autofluor counter | BoNT-A LC inh2 | 3CLpro inhibitor | Anthrax LF inh2
Cc1oc2cc(O)ccc2c(=O)c1N1C(=O)c2ccccc2C1=O | – | – | 19700 | – | – | –
CC(=O)Nc1cccc(NC(=O)C2C3C=CC(C3)C2C(=O)O)c1 (centres undefined) | – | – | – | – | – | –
CCOc1cc(NC(=S)Nc2ccccc2)c(OCC)cc1NC(=O)c1ccc(OC)cc1 | – | – | 18966 | – | – | –
C/C(=N/NC(=O)CN1CCN(S(=O)(=O)c2ccc(Br)cc2)CC1)c1ccco1 | – | – | – | – | – | –
COc1ccc(-c2oc3c(c2-c2cnc(OC)nc2)C(O)CC3)cc1 (centres undefined) | – | – | – | – | · | –
Cc1ccc(C(c2nnnn2CS(=O)(=O)c2ccc(C)cc2)N2CCN(c3ncccn3)CC2)cc1 (centres undefined) | – | – | – | – | – | –
CCOc1cccc(N2C(=O)CC(=O)NC2=O)c1 | – | – | – | – | – | –
O=[N+]([O-])c1cccnc1N1CCOCC1 | – | – | 19529 | ? | – | –
CC1(C)Cc2c(C#N)c(N)sc(=S)c2CO1 | – | – | – | – | – | –
Cc1c(NC(=O)CN2CCCc3ccccc32)c(=O)n(-c2ccccc2)n1C | – | – | 22099 | ? | – | –
Cc1ccc2occ(CN3CCN(Cc4ccccc4)CC3)c(=O)c2c1 | · | · | · | · | – | ·
CC(NC(=O)c1ccc(CS(=O)(=O)c2ccc(Cl)cc2)o1)c1ccc2c(c1)OCCO2 (centres undefined) | – | – | 20032 | – | – | –
S=C(SCc1c(Cl)cccc1Cl)N1CCSCC1 | – | · | · | · | · | ·
CCOC(=O)NC[C@@]1(C(=O)OC)CC(=O)N(Cc2ccc(Cl)cc2)[C@@H]1c1ccc(OC)cc1 | – | · | · | · | · | ·
Cc1sc(NC(=S)NC(=O)c2ccccc2)c(C#N)c1C | – | – | – | – | – | –
Cc1cc(CN2CCN(CC(=O)Nc3cc(C(F)(F)F)ccc3-n3cncn3)CC2)no1 | – | – | – | – | · | –
O=C1C(Cl)=C(NC2CCCCC2)C(=O)N1Cc1ccccc1 | – | – | – | – | – | –
O=C(CSc1ncn[nH]1)Nc1ccccc1Sc1ccccc1 | – | – | 23235 | ? | – | –
CCc1ccc2[nH]c(=O)c(C(c3nnnn3CC3CCCO3)N3CCCc4ccccc43)cc2c1 (centres undefined) | – | – | – | – | – | –
COc1ccccc1N(C)S(=O)(=O)c1ccc(Cl)c(C(=O)NNC(=O)c2ccccc2O)c1 | – | – | – | – | – | –
Cc1c(NC(=O)C2CCCN(S(=O)(=O)c3ccc(Br)s3)C2)c(=O)n(-c2ccccc2)n1C (centres undefined) | – | · | · | · | · | ·
Cc1ccc(CN2CCSc3ccc(C(=O)N4CCN(c5ncccn5)CC4)cc32)cc1 | · | – | 22029 | – | – | –
NC(=O)c1nn(-c2ccccc2)c(=O)cc1O | – | – | 22915 | – | – | –
CCOC(=O)CSc1nnc(CNC(=O)c2ccc(OC)cc2OC)n1-c1ccc(OC)cc1 | – | – | 21152 | – | – | –
COc1ccc(C(=O)NC(=O)CSc2n[nH]c(N)n2)cc1 | – | – | – | – | · | –
SMILES | CCHFV vOTU inh | BoNT F protease | Autofluor counter | BoNT-A LC inh2 | 3CLpro inhibitor | Anthrax LF inh2
C=CCn1c(=O)c2ccccc2n2c(SCC(=O)NC(C)C)nnc12 | – | – | – | – | – | –
CS(=O)(=O)N(CC(=O)N1CCCCCC1)Cc1ccc(Cl)cc1 | – | – | 22456 | ? | – | –
Cc1c(C(=O)Nc2ccccc2-c2ccccc2)cccc1[N+](=O)[O-] | – | – | 20236 | – | – | –
Cc1ccc(C)c(-c2cc(C(=O)Nc3nccs3)c3ccccc3n2)c1 | – | – | 24181 | – | – | –
COc1cc(S(=O)(=O)Nc2c(C)cc(C)cc2C)ccc1Cl | – | – | 17705 | – | – | –
O=C1COc2ccc(C(=O)CSc3nnc(Cc4cccs4)n3-c3ccc(Cl)cc3)cc2N1 | – | – | 17966 | – | – | –
O=C(CSc1ccccc1C(=O)O)Nc1cccc(C(=O)O)c1 | – | – | 21124 | ? | – | –
CCC(=O)c1cn(Cc2ccccc2C#N)c2ccccc12 | – | – | 23775 | – | – | –
COc1cccc(/C=N/n2c(C3CCCCC3)n[nH]c2=S)c1O | – | – | – | – | – | –
O=C(CSc1ncccc1-c1nc2ccccc2[nH]1)N1CCN(c2ccccc2F)CC1 | – | – | 17934 | – | – | –
O=C1C(Cl)=C(N2CCC(C(=O)O)CC2)C(=O)c2ccccc21 | · | – | – | – | – | –
CCN1C(=O)/C(=C2/C=CC=CN2C)SC1=S | – | – | 23187 | – | – | –
CCOc1ccc2c(c1)n(CO)c(=S)n2CO | – | – | 22336 | ? | – | –
CCCCN(CC)Cc1ccc(CNC(=O)Nc2ccc(OCC)cc2)o1 | – | – | 20423 | – | – | –
CCN(Cc1ccncc1)S(=O)(=O)c1ccc(C(C)=O)cc1 | – | – | 22742 | – | – | –
COC(=O)[C@]12C[C@H](CC(=O)N3CCCC3)C(=O)N(Cc3cccc4ccccc34)C1=C[C@H](C1CCCC1)O[C@@H]2C | – | · | · | · | · | ·
O=C(O)C1C2C=CC(C2)C1C(=O)Nc1cccc(C(F)(F)F)c1 (centres undefined) | – | 50 | – | – | – | –
N#C/C(=C\c1ccncc1)c1nc2ccccc2c(=O)[nH]1 | – | – | – | – | – | –
COc1cccc(CC(NC(C)=O)C(=O)NC2CCN(C(=O)Nc3ccc(C)cc3)CC2)c1 (centres undefined) | – | – | – | – | – | –
O=C(Nc1ccc(N2CCCC2)c(S(=O)(=O)Nc2cccc(C(F)(F)F)c2)c1)c1cccs1 | – | – | – | – | – | –
COc1cc(C(=S)N2CCCC2)ccc1O | – | – | 20063 | – | – | –
CC1=C(C(=O)N(C)C)CC(CC(=O)NC(c2ccccc2)c2ccccc2)C(=O)N1Cc1ccc(C(C)(C)C)cc1 (centres undefined) | – | – | – | – | · | –
COC(=O)[C@H](CC(C)C)NC(=O)N1CCN(c2cccc(C(F)(F)F)c2)CC1 | – | – | 23638 | – | – | –
COc1ccc(N2CCN(C(=O)CSc3ncccc3-c3nc4ccccc4[nH]3)CC2)cc1 | · | – | 20130 | – | – | –
COc1cccc(C2CC(c3ccccc3Cl)Nc3ncnn32)c1 (centres undefined) | – | – | 18432 | – | – | –
SMILES | CCHFV vOTU inh | BoNT F protease | Autofluor counter | BoNT-A LC inh2 | 3CLpro inhibitor | Anthrax LF inh2
Cc1ccc(C)c(N(CC(=O)NCc2ccco2)C(=O)CNS(=O)(=O)c2ccccc2)c1 | – | – | – | – | – | –
CCCC[C@H]1C2CC(OC(=O)Nc3ccccc3)C(C2)[C@H]2CCCCN21 (some centres undefined) | – | · | · | · | · | ·
Cc1cc(N2CCCC2)c(C)cc1C=O | – | – | 22088 | – | – | –
Cn1c(Sc2ccc(C(F)(F)F)cc2[N+](=O)[O-])nnc1-c1ccccc1 | – | – | 18706 | – | – | –
COC(=O)/C=C(\C)NC(=O)c1ccc(F)cc1 | – | – | – | – | – | –
CCc1ccc(C(=O)Nn2cnc3ccccc3c2=O)cc1 | – | – | – | – | – | –
CC1(C)SC2C(NC(=O)C3(N)CCCCC3)C(=O)N2C1C(=O)O (centres undefined) | – | – | – | – | · | –
O=C(NCCCN1CCOCC1)C(C(=O)c1ccccc1)n1ccccc1=O (centres undefined) | – | – | 22755 | – | – | –
